This is part of a sample that, as a whole, favours compounds with a hit. Of some 83,000 tested, about 20% had one in any assay.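 A percent growth of 40 corresponds to 60% growth inhibition; 0 means no net growth; -100 means all cells died. Active threshold: below 10.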 A number with no mark means an inactive call. Activity calls are given as the source filed them.
Experiments:
Assay in all cases: NCI-60 one-dose screen, 48 h (100 = growth as untreated, 0 = no growth, -100 = all killed)
Settings in all cases: 10 µM unless noted
[1] = tested on: NCI/ADR-RES ovarian
[2] = tested on: T-47D breast
[3] = tested on: BT-549 breast
[4] = tested on: MDA-MB-435 melanoma
[5] = tested on: SW-620 colon
[6] = tested on: MCF7 breast
[7] = tested on: HCT-116 colon
[8] = tested on: HCC-2998 colon
[9] = tested on: KM12 colon

Row | SMILES | growth [1] | growth [2] | growth [3] | growth [4] | growth [5] | growth [6] | growth [7] | growth [8] | growth [9]
1 | O=C1CN=C(c2ccc(Cl)cc2)c2sccc2N1 | 109% | 95.3% | 103% | 109% | 110% | 96.5% | 101% | 116% | 103%
2 | COc1ccc(S(=O)(=O)N(Cc2ccc3c(c2)C=CC(C)(C)O3)c2ccccc2)cc1OC | 68.7% | 55.1% | 54% | 87.3% | 87.1% | 50.7% | 63% | 73.6% | 88.7%
3 | C=COC(=O)CCN1CC1 | 111% | 106% | 110% | 105% | 106% | 101% | 103% | 110% | 107%
4 | CC[C@H](C)[C@H](NC(=O)NC(C)(C)C)C(=O)N(C)[C@H](C[C@@H](OC(C)=O)c1nc(C(=O)N[C@@H](Cc2ccccc2)C[C@H](C)C(=O)OC)cs1)C(C)C | 23.3% | 53.5% | -14.6% (active) | -44.9% (active) | 20.5% | 13.1% | 1.01% (active) | 20% | 13.8%
5 | Cc1cc(C)c(CBr)c(C)c1 | 103% | 101% | 105% | 111% | 103% | 96.4% | 110% | 114% | 105%
6 | Fc1ccc(N2COOC3(OOC2)C2CC4CC(C2)CC3C4)cc1 | 53.2% | 75.7% | 95.4% | 94.4% | 109% | 76.1% | 90.9% | 106% | 82.7%
7 | COc1ccc(C(=O)c2cc(OC)c(OC)c(OC)c2)cc1OC(C)=O | 7.97% (active) | 55.2% | 8.56% (active) | -16.3% (active) | 25.1% | 15.7% | 6.24% (active) | 25.5% | 11.2%
8 | CCOC(=O)[C@@H](C)C[C@H](Cc1ccccc1)NC(=O)c1nc([C@@H](C[C@H](C(C)C)N(C)C(=O)[C@@H](NC(=O)[C@H]2CCCCN2C)C(C)C)OC(C)=O)sc1CCOCc1ccccc1 | 1.07% (active) | 24.7% | -50.9% (active) | -58.3% (active) | 6.51% (active) | 5.53% (active) | -33.7% (active) | -59.6% (active) | -39.8% (active)
9 | O=C(CCl)c1ccc([N+](=O)[O-])o1 | -49.5% (active) | -53.5% (active) | 44.3% | -4.26% (active) | -97% (active) | 18.6% | -100% (active) | 31.1% | -21.2% (active)
10 | CN(C)C(=O)Oc1ccccc1 | 98.2% | 105% | 118% | 112% | 93.8% | 104% | 104% | 102% | 110%
11 | [Cl][Hg][c]1cc(Br)cc(Br)c1 | 81.1% | 27.5% | 48% | 58.2% | 29% | 15.1% | 64% | 85.4% | 70.4%
12 | COc1cc([C@@H]2c3cc4c(cc3[C@H](OC(C)=O)[C@H]3COC(=O)[C@@H]23)OCO4)cc(OC)c1OC | -43% (active) | 99.2% | 8.82% (active) | -24.4% (active) | 26.8% | 13.5% | -14.2% (active) | -21% (active) | -37.1% (active)
13 | NC(=O)CNc1ccc([As]=[As]c2ccc(NCC(N)=O)cc2)cc1 (stereo not given) | 65.6% | 33.3% | 31.6% | 61.7% | 24.6% | 22.9% | 54.7% | 79.1% | 88.5%
14 | CC[C@H](C)[C@H](NC(=O)c1ccccn1)C(=O)N(C)[C@H](C[C@@H](OC(C)=O)c1nc(C(=O)N[C@@H](Cc2ccccc2)C[C@H](C)C(=O)OC)cs1)C(C)C | 16.1% | 80.7% | 24.2% | -25.3% (active) | 25.7% | 21.2% | 9.41% (active) | 23.9% | 10.2%
15 | COC(=O)[C@@H](C)C[C@H](Cc1ccccc1)NC(=O)c1csc([C@@H](C[C@H](C(C)C)N(C)C(=O)[C@@H](NC(=O)[C@H]2CCCN2C)C2CC2)OC(C)=O)n1 | 12.4% | 40.9% | -9.2% (active) | -20.6% (active) | 30.6% | 21.7% | 1.11% (active) | 14.8% | 1.92% (active)
16 | CC(=O)O[C@H]1C(=O)[C@@]2(C)[C@H]([C@H](OC(=O)c3ccccc3)[C@]3(O)C[C@H](OC(=O)[C@H](OC(=O)OCC4COC(C)(C)O4)[C@@H](NC(=O)c4ccccc4)c4ccccc4)C(C)=C1C3(C)C)[C@]1(OC(C)=O)CO[C@@H]1C[C@@H]2O (stereo not given in full) | 91.4% | 40.7% | 38.2% | -49.6% (active) | 38.7% | 18.9% | 19.2% | 39.9% | 18.7%
17 | CC(C)(N)Cc1ccccc1 | 111% | 107% | 101% | 107% | 105% | 99.4% | 101% | 110% | 105%
18 | CC[C@H](C)[C@H](NC(=O)C12C3C4C1C1C2C3C41NC)C(=O)N(C)[C@H](C[C@@H](OC(C)=O)c1nc(C(=O)N[C@@H](Cc2ccccc2)C[C@H](C)C(=O)OC)cs1)C(C)C (stereo not given in full) | 72.6% | 40.5% | 2.04% (active) | -27.9% (active) | 21.6% | 17.2% | 4% (active) | 15.9% | 15%
19 | COC(=O)[C@@H](C)C[C@H](Cc1ccc2ccccc2c1)NC(=O)c1csc([C@@H](C[C@H](C(C)C)N(C)C(=O)[C@@H](NC(=O)[C@H]2CCCCN2C)C(C)C)OC(C)=O)n1 | 60.3% | 72.9% | -22.3% (active) | 19.7% | 51.2% | 17% | 51.4% | 52.8% | 36.2%
20 | O=C1C2CCC1C(N1CCCC1)CC2 (stereo not given) | 102% | 106% | 98% | 96.8% | 99.5% | 94.7% | 102% | 106% | 101%
21 | COc1cccc2c1c(C(=O)c1ccco1)cn2Cc1ccc(F)cc1 | 104% | 97.2% | 116% | 148% | 109% | 99.6% | 111% | 102% | 116%
22 | COC(=O)[C@@H](C)C[C@H](Cc1ccccc1)NC(=O)c1csc([C@@H](C[C@H](C(C)C)N(C)C(=O)[C@@H](NC(=O)C23CC(NC(C)=O)(C2)C3)C2CC2)OC(C)=O)n1 | 97.8% | 62.7% | 51.5% | -16.5% (active) | 41.3% | 18.9% | 20.6% | 49.3% | 28%
23 | COC(=O)[C@H](Cc1ccccc1)NNC(=O)c1csc([C@@H](C[C@H](C(C)C)N(C)C(=O)[C@@H](NC(=O)[C@H]2CCCCN2C)C2CC2)OC(C)=O)n1 | 32.9% | 37.7% | -0.476% (active) | -55.8% (active) | 24.4% | 16.3% | 1.19% (active) | 10.8% | 5.13% (active)
24 | Cn1cc(-c2csc(-c3cn(CCCCN4CCCCC4)c4ccc(F)cc34)n2)c2cccnc21 | 81.7% | 81.5% | 81.1% | -91.1% (active) | -69.9% (active) | -55.9% (active) | 94.9% | 96.5% | 82.5%
25 | CC(=O)O[C@H](C[C@H](C(C)C)N(C)C(=O)[C@@H](NC(=O)[C@H]1CCCCN1C)C(C)C)c1nc(C(=O)N[C@@H](Cc2ccccc2)C[C@H](C)C(=O)O)c(C(C)C)s1 | 0.688% (active) | 44% | -23.3% (active) | -42% (active) | 27.3% | 15.1% | 3.68% (active) | -2.79% (active) | 4.51% (active)
